# Hits are enriched below; roughly 4% of the tested compounds scored in any of these assays.
# Jurkat NFkB inh: inhibitors of induced NF-kB luciferase reporter, primary screen, TCR NF-kB activation inhibitor project, cell-based, luminescence, uHTS; inhibition, % at 4 µM; AID 435003, 2010; Jurkat, PMA/ionomycin-induced NF-kB luciferase reporter; 0.53% of 330,000 active; in the data active = inhibition above about 50%
# Beta apoptosis: inhibitors of cytokine-induced beta cell apoptosis, primary screen, luminescence | 0.8% of 300,000 active | protection from apoptosis, % (test concentration not listed) | INS-1E cytokine-induced death, ATP luminescence, 48 h; percent of positive-control rescue, neutral wells zero;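 active = Every replicate reaches about 75%, or at least half do and their mean reaches it too, limit read from the data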;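 note: 0% = cytokine-treated negative control wells and 100% = positive control rescue; higher means more ATP so stronger rescue from cytokine killing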
# 697 NFkB inh: inhibitors of PMA/ionomycin-induced NF-kB reporter, 697 cells, primary screen, B-cell NF-kB inhibitor project, cell-based, luminescence, uHTS | 697 B-cell NF-kB luciferase reporter, 16 h | inhibition, % at 4 µM | 0.33% of 330,000 active | AID 435022, 2010; in the data active = inhibition above about 35%
# Gli-Sufu antag: Gli-Sufu pathway antagonists, primary screen, luciferase luminescence, Sufu-KO-LIGHT cells, uHTS. AID 588413, 2011. 0.74% of 340,000 active. inhibition, % at 5 µM. Sufu-KO-LIGHT fibroblasts, Gli luciferase reporter luminescence;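 active = inhibition above about 55%, limit read from the data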;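 note: 0% = DMSO-treated cells and 100% = wells with medium but no cells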
# Mdm2 MdmX PPI: inhibitors of human Mdm2-MdmX association, primary screen, cell-based, luminescence, split luciferase, SaOS-2, uHTS; SaOS-2 split-luciferase Mdm2/MdmX complementation; inhibition, % at 8 µM; 3% of 330,000 active;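 active = inhibition of at least 50% at 8 µM in the primary screen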
# Target sequence (O15151 whole entry, looked up): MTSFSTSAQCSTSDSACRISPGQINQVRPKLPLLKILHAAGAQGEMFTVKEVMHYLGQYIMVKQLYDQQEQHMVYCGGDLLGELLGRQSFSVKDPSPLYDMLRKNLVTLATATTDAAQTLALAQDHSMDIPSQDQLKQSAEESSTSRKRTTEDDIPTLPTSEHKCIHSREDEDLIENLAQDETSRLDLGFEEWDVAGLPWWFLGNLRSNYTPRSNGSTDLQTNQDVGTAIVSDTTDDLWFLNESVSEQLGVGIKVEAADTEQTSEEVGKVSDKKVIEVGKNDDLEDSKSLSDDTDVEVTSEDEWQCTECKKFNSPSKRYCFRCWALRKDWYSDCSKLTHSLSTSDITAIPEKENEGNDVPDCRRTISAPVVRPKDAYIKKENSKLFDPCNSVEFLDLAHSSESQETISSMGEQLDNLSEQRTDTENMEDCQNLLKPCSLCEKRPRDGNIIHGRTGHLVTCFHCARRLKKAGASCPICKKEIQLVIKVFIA
# Target sequence (Q00987 whole entry, looked up): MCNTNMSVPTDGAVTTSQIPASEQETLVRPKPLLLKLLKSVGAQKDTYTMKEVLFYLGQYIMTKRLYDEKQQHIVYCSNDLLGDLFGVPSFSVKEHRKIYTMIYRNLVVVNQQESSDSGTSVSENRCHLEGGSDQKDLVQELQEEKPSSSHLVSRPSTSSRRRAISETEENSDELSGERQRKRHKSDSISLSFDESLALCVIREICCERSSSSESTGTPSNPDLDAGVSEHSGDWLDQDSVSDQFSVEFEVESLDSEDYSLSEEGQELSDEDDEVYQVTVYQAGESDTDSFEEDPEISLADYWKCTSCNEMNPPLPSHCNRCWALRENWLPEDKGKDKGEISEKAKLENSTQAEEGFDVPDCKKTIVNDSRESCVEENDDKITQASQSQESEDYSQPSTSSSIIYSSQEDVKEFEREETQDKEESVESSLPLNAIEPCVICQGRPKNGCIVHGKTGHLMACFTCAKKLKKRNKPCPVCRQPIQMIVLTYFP
# Gli antag conf: Gli-SUFU pathway antagonists, confirmation, single concentration, luciferase luminescence, Sufu-KO-LIGHT cells | shares compounds with Gli-Sufu antag | Gli luciferase reporter | inhibition, % at 5 µM | 40% of 2,500 active;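 active = mean inhibition at 5 µM reaching about 45%, limit read from the data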;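 note: plate controls were DMSO-treated cells for no effect and wells lacking cells for full effect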
# Gli cytotox: cytotoxicity in Sufu-KO-LIGHT cells, confirmation, cytotoxicity control for Gli-SUFU antagonist project, cell-based, ATP luminescence, single concentration; shares compounds with Gli-Sufu antag; cytotoxicity, % at 5 µM; 32% of 2,500 active;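 active = mean cytotoxicity at 5 µM above about 25%, limit read from the data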;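 note: cells exposed to compound overnight for roughly 16 to 18 hours; plate controls were DMSO wells with cells for no effect and medium without cells for full effect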
# Wnt3a counter: Wnt3a reporter signal inhibition, confirmation, counter-screen for Gli-SUFU antagonist project, Wnt-LIGHT cells, luminescence, single concentration; shares compounds with Gli-Sufu antag; Wnt3a-driven luciferase reporter; inhibition, % at 6.25 µM; 20% of 2,500 active;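 active = mean inhibition above about 25%, limit read from the data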
# * hit, by the source's call; / = not tested or not shown.
SMILES,Jurkat NFkB inh,Beta apoptosis,697 NFkB inh,Gli-Sufu antag,Mdm2 MdmX PPI,Gli antag conf,Gli cytotox,Wnt3a counter
CN(CC(=O)O)S(=O)(=O)c1ccc2c(c1)n(C)c(=O)c(=O)n2C,8,3,10,63*,13,10,-3,-3
C[C@H](CO)N1C[C@H](C)[C@@H](CN(C)S(=O)(=O)c2ccc(Cl)cc2)Oc2ccc(NS(=O)(=O)c3ccccc3)cc2CC1=O,-1,-6,-3,58*,14,10,-12,-22
CCc1nnc(NC(=O)C(c2ccccc2)c2ccccc2)s1,13,/,5,-10,13,/,/,/
O=C(CCCn1nnnc1CN1CCOCC1)N1CCC(c2ccc(F)cc2)C1 (centres undefined),-9,-3,-28,97*,-3,21,10,-27
CCOC(=O)N1CCC(N(C(=O)Nc2ccc(Cl)c(Cl)c2)C(C)CC)CC1 (centres undefined),12,3,1,65*,23,31,20,-37
O=C(NCCOCCNC(=O)OCc1ccccc1)OCc1ccccc1,-10,-1,-7,-3,-23,/,/,/
O=C(NC1CCCN(Cc2ccc(Cl)cc2)C1)c1cnc2ccccn2c1=O (centres undefined),-7,1,-4,16,22,/,/,/
c1ccc(-c2c[n+]3c(n2-c2ccccc2)CCC3)cc1,9,25,-14,60*,20,69*,19,17
O=C(c1cc2nc(-c3ccc(F)cc3)cc(C(F)(F)F)n2n1)N1CCCCC1c1cccnc1 (centres undefined),28,55,-59,67*,29,64*,32*,22
CCCC(=O)NC(c1cccs1)c1cc([N+](=O)[O-])c2cccnc2c1O (centres undefined),/,61,/,-1,/,/,/,/
COc1cccc(C2CC(=O)Nc3cc(OC)c(OC)cc32)c1 (centres undefined),12,1,-6,2,-5,/,/,/
CCOC(=O)c1c(C)[nH]c(C)c1S(=O)(=O)NCCN1CCN(c2ccccc2F)CC1,28,-1,8,67*,3,21,12,-17
CC(/C=C1\SC(=O)N(CCCC(=O)O)C1=O)=C\c1ccccc1,/,-4,/,60*,/,73*,12,100*
COc1ccc(/C=C2/SC(=O)N(CCC(=O)Nc3ccc(C)cc3)C2=O)cc1OC,-19,37,-5,/,30,/,/,/
CSc1ccc(/C=C(\NC(=O)c2ccccc2)C(=O)NCCN2CCOCC2)cc1,-3,-3,9,-17,3,/,/,/
CCn1nnc(NC(=O)C(c2ccccc2)c2ccccc2)n1,0,-1,6,59*,-22,19,13,-7
CC(=O)c1c(C)[nH]c(C(=O)OCC(=O)N2CCc3ccccc3C2)c1C,6,0,10,0,28,/,/,/
Cc1ccc(-c2c[n+]3c(n2-c2ccccc2)CCC3)cc1,41,100*,-28,80*,30,83*,34*,36*
COc1cc(C=c2c3ccccc3n3c2cc(-c2ccccc2)[n+]3C)cc(OC)c1OC,/,/,/,14,/,/,/,/
COCCNc1nc2c(c(=O)n(C)c(=O)n2C)n1Cc1cccc(C)c1,-2,19,-16,61*,4,63*,25*,24
CCOc1ccc(NC(=O)CN2C(=O)NC(C)(c3ccc4c(c3)OCCCO4)C2=O)cc1OCC (centres undefined),/,/,/,4,/,/,/,/
CCC(=O)Nc1cccc(C2=NOC3(C2)C[C@@H](C(N)=O)N(C(=O)C(c2ccccc2)c2ccccc2)C3)c1 (some centres undefined),-1,0,3,8,15,/,/,/
C=CCNc1nc2c(c(=O)n(C)c(=O)n2C)n1Cc1ccc(F)cc1,27,42,-10,54,17,55*,20,26*
COc1ccc(S(=O)(=O)Nc2ccc3c(c2)C(=O)N([C@H](C)CO)C[C@H](C)[C@@H](CN(C)S(=O)(=O)c2cccs2)O3)cc1,4,1,3,-10,25,/,/,/
Cn1cc(S(=O)(=O)N2CCc3ccccc32)cc1C(=O)NC(C)(C)C,37,41,19,61*,12,58*,35*,13
SMILES,Jurkat NFkB inh,Beta apoptosis,697 NFkB inh,Gli-Sufu antag,Mdm2 MdmX PPI,Gli antag conf,Gli cytotox,Wnt3a counter
Cc1ccccc1NS(=O)(=O)c1ccc(NC(=O)N2CCCCC2)cc1,4,-1,-16,2,20,/,/,/
CC(=NNc1nc2ccccc2s1)c1ccncn1,/,/,/,52,/,71*,42*,21
Cc1cc(N2CC(C)OC(C)C2)nc(C(C)C)n1 (centres undefined),1,-5,7,52,-6,16,19,5
COC(=O)CNC(=O)CNC(=O)c1nn(-c2ccc(OC)c(OC)c2)c(=O)c2ccccc12,-5,-14,8,52,0,10,-4,10
Cc1cc(N2CCN(c3ccc(C(F)(F)F)cc3[N+](=O)[O-])CC2)c2ccccc2n1,-2,15,-81,52,34,34,19,-53
CCN1C(=C(C#N)C#N)C=Cc2cc(C)ccc21,27,0,15,1,5,/,/,/
Cc1cc(C)cc(SCc2noc(C(=O)NCCC(C)C)c2C(=O)NCCC(C)C)c1,1,-5,19,8,10,/,/,/
C=COCCCNc1ncnc2sc(-c3ccccc3)cc12,23,54,-13,61*,9,48*,39*,2
COc1ccc(N2CC(C(=O)NCc3nnnn3-c3ccc(C)c(C)c3)CC2=O)cc1 (centres undefined),12,1,-6,51,28,18,-2,-9
COc1cc(C)c(C)cc1S(=O)(=O)N1CCN(Cc2ccccc2)CC1,-28,-7,-42,50,-4,18,-4,14
COc1ccccc1CNS(=O)(=O)CCNCCc1ccccc1,/,/,/,-7,/,/,/,/
COC(=O)c1nnn(CC(=O)Nc2cccc(Cl)c2C)c1C(=O)OC,-6,-1,-7,99*,-21,18,-2,2
COc1ccc(-n2nnnc2SCC(=O)Nc2nnc(C)s2)cc1,7,-2,15,59*,17,13,-9,-5

# Bioassay records: PubChem, several laboratories
